The sequences below were run against EFCAB6 (assay: pooled miR-30 sensor sort-seq; sequence = guide strand). Conditions: shRNA.
Also: reference of the scale not given here.

Row | Sequence | sensor-assay potency score (higher = more potent)
1 | TAGTTTGTAACAGAAATCCTTA | -0.465
2 | TTGAATATACTCTACACGGTGA | 0.203
3 | TTAGACAAGTCTGACCATCTGT | 0.537
4 | TATATCGAAATTCTTCTCTTGT | 0.825
5 | TTGACTGGCATCTCGTTCCAGA | -0.455
6 | TAAATGTTCACTTAACAGCTGA | -0.275
7 | TTTCATAACAGTCTTAATGTTT | -0.893

Each sequence was assayed against EFCAB7 in the same assay as above. Conditions: shRNA.

Row | Sequence | sensor-assay potency score (higher = more potent)
8 | TTTACTGTCAACCTCTAGTTTT | -1.12
9 | TATATTTTCATAGCCATCCATT | -0.796
10 | TTGATCTTTAGAAATAATGTTT | -0.858
11 | TTCTCTATTTCGTAGTTCGGTA | -1.01
12 | TTCGGTAAAACACACAAGCTGT | -0.242
13 | TTGTTTTCAATAACTGACGTTA | -0.29
14 | TTCTCGATCATTAGCTTCCATT | -1.27
15 | TTCATCTCTATATACAAGTTGG | -0.725
16 | TAGTCTTGAGACATTGCTCGTT | 0.405
17 | TAATTTACAAAACTTGATGTAG | -0.142
18 | TTTGTATCAAAATTCTCTCTGC | 0.129
19 | TACAATAATATATCCATTCTTG | -0.277

Each sequence was assayed against EFNB2 in the same assay as above. Conditions: shRNA.

Row | Sequence | sensor-assay potency score (higher = more potent)
20 | TTTTCCTTCTTAATAGTGCATC | -0.818
21 | AATTCTTGAAACTTGATGGTGA | 0.644
22 | ATAGGCTCTAAAACTATCGATT | -0.56
23 | TATAATATTCATACTGGCCAAC | -1.28
24 | TAGAGGATCATAATTTCTGTGA | -0.365
25 | TTGGAAATCGCAGTTCTGCATA | -1.17
26 | TATCTGTGGGTATAGTACCAGT | -1.11
27 | TTAGACTTTATAAAAAACCAAC | -1.36
28 | TTGCTCTATGTACACAATCTGG | -1.18
29 | TTGCACACCTTAACTAGCCCGA | -0.379
30 | TAGTGCATCTGTCTGCTTGGTC | 0.00867
31 | TTTATACAAAACATCTTGCTTA | 0.624
32 | TTTTCTTCCTGCACATCGCTAT | 0.000564
33 | TATAGTACCAGTCCTTGTCCAG | -0.415
34 | TTCTGCACAGTCTTCCAGCTTC | -0.41
35 | TTGTCGAACTTCTTCCATTTGT | -0.423
36 | TATAATGTAATAATCTTTGTTC | 0.426
37 | TTAATAGTGCATCTGTCTGCTT | -0.0531
38 | TTAGCATAGAACCAAAACGTAG | -1.59
39 | TAATAGTGCATCTGTCTGCTTG | 0.293
40 | TTGTTGTCGAACTTCTTCCATT | -1.15
